PubChem BioAssay (EPA / NIEHS)
Results filed as inconclusive are left out. Active and inactive are the calls of the source. The calls were made as follows, unless noted: active = hit-call score of the fitted dose curve at least 0.9, where 1 is the maximum; inactive = score below 0.9.

Columns and labels:
[1] = BSK_3C_uPAR: BioMAP Diversity Plus: 3C Assay for Urokinase-type plasminogen activator receptor (uPAR) Biomarker Activity (AID 2282998); settings: BioMAP 3C HUVEC, uPAR biomarker ELISA; actives raise or lower the signal
In short: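 Values derive from bidirectional curve fitting relative to DMSO, which served as baseline of activity. uPAR was measured by ELISA in human umbilical vein endothelial primary cultures 24 h after compound addition.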

[2] = BSK_3C_VCAM1: BioMAP Diversity Plus: 3C Assay for Vascular cell adhesion molecule 1 (VCAM1) Biomarker Activity (AID 2282999); settings: BioMAP 3C HUVEC, VCAM1 ELISA, cytokine-stimulated; actives raise or lower the signal
In short: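 Endothelial cells from human umbilical vein are treated with test chemical. At 24 h, VCAM-1 is measured by ELISA, and responses in either direction are fitted relative to DMSO.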

[3] = BSK_4H_Eotaxin3: BioMAP Diversity Plus: 4H Assay for Eotaxin 3 Biomarker Activity (AID 2283000); settings: primary human endothelial cells (HUVEC); actives raise or lower the signal
In short: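 HUVEC, 24 h post-dose, ELISA for Eotaxin-3/CCL26. Gain or loss of signal fitted bidirectionally vs DMSO baseline.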

[4] = read-out: Intercellular Adhesion Molecule 1 (ICAM1), ICAM1 (gene 3383); experiment: BSK_3C_ICAM1: BioMAP Diversity Plus: 3C Assay for Intercellular Adhesion Molecule 1 (ICAM1) Biomarker Activity (AID 2283003); settings: primary human endothelial cells (HUVEC); actives raise or lower the signal
In short: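 Primary human umbilical vein endothelial cells in the BioMAP 3C system were exposed to chemicals for 24 h, then ICAM-1 was quantified by ELISA. Activity was fitted bidirectionally against the DMSO negative control baseline.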

[5] = molecular target: human Retinoic Acid Receptor beta (RARb), RARB (gene 5915) (UniProt P10826); experiment: ATG_RARb_TRANS: Attagene TRANS-FACTORIAL HepG2 Assay for human Retinoic Acid Receptor beta (AID 2283004; active = hit-call score of the fitted dose curve at least 0.9, where 1 is the maximum)
human Retinoic Acid Receptor beta (RARb), RARB (gene 5915), sequence (P10826 whole entry, looked up, the tested form may be a part): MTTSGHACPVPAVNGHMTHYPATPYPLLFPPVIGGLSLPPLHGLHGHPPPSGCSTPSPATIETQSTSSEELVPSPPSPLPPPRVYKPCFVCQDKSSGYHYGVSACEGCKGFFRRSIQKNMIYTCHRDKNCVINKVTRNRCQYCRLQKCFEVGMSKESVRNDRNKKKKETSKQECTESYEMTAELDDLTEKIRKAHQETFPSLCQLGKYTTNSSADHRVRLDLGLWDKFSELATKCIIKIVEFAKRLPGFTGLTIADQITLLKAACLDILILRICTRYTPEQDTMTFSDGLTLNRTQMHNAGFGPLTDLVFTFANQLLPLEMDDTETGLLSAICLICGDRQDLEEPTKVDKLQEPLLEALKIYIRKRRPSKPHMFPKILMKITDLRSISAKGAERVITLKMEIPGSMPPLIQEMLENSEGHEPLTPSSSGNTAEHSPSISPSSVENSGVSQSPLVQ
In short: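 HepG2 cells transiently transfected with multiplexed GAL4-UAS reporter units expressing chimeric NR–Gal4 fusions; 24 h compound exposure. Reporter mRNA quantified by RT-PCR, 6-FAM labelling, HpaI digestion and capillary electrophoresis; gain-of-signal fitted against DMSO baseline.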

[6] = molecular target: Retinoic acid receptor alpha (Homo sapiens) (UniProt P10276); experiment: ATG_RARa_TRANS: Attagene TRANS-FACTORIAL HepG2 Assay for human Retinoic Acid Receptor alpha (RARa) (AID 2283005; active = hit-call score of the fitted dose curve at least 0.9, where 1 is the maximum;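 as to AC50: potency for increased reporter signal meaning RARa activation over DMSO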)
Retinoic acid receptor alpha (Homo sapiens), sequence (P10276 whole entry, looked up, the tested form may be a part): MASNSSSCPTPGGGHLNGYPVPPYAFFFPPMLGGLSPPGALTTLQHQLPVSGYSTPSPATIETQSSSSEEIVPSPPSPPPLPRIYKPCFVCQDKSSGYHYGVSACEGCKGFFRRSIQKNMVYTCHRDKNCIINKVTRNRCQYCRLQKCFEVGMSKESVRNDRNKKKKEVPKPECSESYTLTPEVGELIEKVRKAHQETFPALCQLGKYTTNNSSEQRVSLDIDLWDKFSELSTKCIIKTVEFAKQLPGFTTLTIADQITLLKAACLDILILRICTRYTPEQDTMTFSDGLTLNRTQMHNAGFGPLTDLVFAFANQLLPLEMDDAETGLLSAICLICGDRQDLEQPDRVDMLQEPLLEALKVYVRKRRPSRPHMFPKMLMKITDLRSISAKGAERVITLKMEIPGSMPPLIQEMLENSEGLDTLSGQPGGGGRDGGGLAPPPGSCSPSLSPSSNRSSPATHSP
In short: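 Reporter transcripts, measured by RT-PCR with fluorescent labeling and capillary electrophoresis after 24 h dosing, reflect activity of an exogenous human RARa–GAL4 fusion in transiently transfected HepG2. Fitted for increase relative to DMSO.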

[7] = BSK_3C_Proliferation: Cell Proliferation Assessment in the BioMAP Diversity Plus: 3C Assay (AID 2283006); settings: primary human endothelial cells (HUVEC);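 as to AC50: potency may reflect either rise or fall in cell number versus DMSO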
In short: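 Human umbilical vein endothelial cells were grown sub-confluent and exposed to chemical for 48 h, then fixed with 10% TCA and stained with 0.1% sulforhodamine B; absorbance at 560 nm gave relative cell number, fitted bidirectionally against DMSO baseline.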

[8] = molecular target: Peroxisome proliferator-activated receptor gamma (Homo sapiens) (UniProt P37231); experiment: ATG_PPARg_TRANS: Attagene TRANS-FACTORIAL HepG2 Assay for human Peroxisome Proliferator-activated Receptor-gamma (PPARg) (AID 2283007; active = hit-call score of the fitted dose curve at least 0.9, where 1 is the maximum)
Peroxisome proliferator-activated receptor gamma (Homo sapiens), sequence (P37231 whole entry, looked up, the tested form may be a part): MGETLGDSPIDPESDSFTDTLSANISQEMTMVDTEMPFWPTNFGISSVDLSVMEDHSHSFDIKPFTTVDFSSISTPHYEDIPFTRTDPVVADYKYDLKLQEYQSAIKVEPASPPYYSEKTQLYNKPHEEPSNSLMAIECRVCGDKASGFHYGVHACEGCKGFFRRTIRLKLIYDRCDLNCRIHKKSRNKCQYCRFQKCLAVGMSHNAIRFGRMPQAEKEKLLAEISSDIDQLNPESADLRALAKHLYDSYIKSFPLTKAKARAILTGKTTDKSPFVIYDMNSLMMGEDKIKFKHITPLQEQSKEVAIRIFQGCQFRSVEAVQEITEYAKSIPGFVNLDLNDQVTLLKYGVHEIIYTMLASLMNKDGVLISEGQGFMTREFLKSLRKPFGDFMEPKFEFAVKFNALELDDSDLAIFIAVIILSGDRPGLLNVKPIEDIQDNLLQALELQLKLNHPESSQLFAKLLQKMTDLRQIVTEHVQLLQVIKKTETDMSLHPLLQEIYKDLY
In short: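 HepG2 cells transiently transfected with multiplexed GAL4-UAS reporter units and exogenous chimeric NR-Gal4 proteins; reporter mRNA quantified after 24 h compound exposure by RT-PCR, fluorescent labelling, HpaI digestion and capillary electrophoresis; gain-of-signal fitted versus DMSO baseline.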

[9] = molecular target: Nuclear receptor subfamily 1 group I member 2 (Homo sapiens) (UniProt O75469); experiment: ATG_PXR_TRANS: Attagene TRANS-FACTORIAL HepG2 Assay for human Pregnane X Receptor (PXR) (AID 2283008; active = hit-call score of the fitted dose curve at least 0.9, where 1 is the maximum)
Nuclear receptor subfamily 1 group I member 2 (Homo sapiens), sequence (O75469 whole entry, looked up, the tested form may be a part): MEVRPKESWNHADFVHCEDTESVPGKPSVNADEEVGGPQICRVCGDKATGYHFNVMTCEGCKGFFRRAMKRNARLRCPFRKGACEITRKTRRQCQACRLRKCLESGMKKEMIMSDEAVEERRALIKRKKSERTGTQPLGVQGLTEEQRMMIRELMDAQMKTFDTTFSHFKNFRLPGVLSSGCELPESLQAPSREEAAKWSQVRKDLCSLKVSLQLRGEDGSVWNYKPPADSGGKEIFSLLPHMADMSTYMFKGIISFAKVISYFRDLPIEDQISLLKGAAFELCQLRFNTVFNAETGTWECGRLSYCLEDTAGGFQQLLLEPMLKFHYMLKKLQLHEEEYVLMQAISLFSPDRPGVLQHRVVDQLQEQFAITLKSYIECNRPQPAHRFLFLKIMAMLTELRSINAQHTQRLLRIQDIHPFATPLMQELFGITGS
In short: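 HepG2 cells transiently transfected with multiple reporter units, here a PXR-GAL4 chimera driving a GAL4-UAS reporter; 24 h compound exposure. Reporter mRNA measured by RT-PCR, FAM labelling and capillary electrophoresis; gain of signal fitted against DMSO baseline.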

[10] = molecular target: human Retinoic Acid Receptor gamma (RARg), RARG (gene 5916) (UniProt P13631); experiment: ATG_RARg_TRANS: Attagene TRANS-FACTORIAL HepG2 Assay for human Retinoic Acid Receptor gamma (RARg) (AID 2283009; active = hit-call score of the fitted dose curve at least 0.9, where 1 is the maximum)
human Retinoic Acid Receptor gamma (RARg), RARG (gene 5916), sequence (P13631 whole entry, looked up, the tested form may be a part): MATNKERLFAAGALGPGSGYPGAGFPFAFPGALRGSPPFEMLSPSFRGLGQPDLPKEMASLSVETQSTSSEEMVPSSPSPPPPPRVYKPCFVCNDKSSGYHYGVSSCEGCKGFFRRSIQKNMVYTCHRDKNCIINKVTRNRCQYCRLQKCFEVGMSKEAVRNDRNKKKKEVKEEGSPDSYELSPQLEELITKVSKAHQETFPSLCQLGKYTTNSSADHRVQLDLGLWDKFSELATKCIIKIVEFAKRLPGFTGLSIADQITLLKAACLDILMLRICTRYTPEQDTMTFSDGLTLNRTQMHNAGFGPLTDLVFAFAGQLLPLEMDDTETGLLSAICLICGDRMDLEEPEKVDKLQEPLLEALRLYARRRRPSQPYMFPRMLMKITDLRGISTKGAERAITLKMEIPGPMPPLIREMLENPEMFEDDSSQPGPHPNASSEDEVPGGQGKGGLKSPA
In short: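 HepG2 cells transiently transfected with multiplexed reporter units expressing chimeric RARg-GAL4 and GAL4-UAS-driven reporters; 24 h compound exposure. Reporter mRNA quantified by RT-PCR with fluorescent labelling and capillary electrophoresis; gain-of-signal fitted relative to DMSO baseline.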

[11] = molecular target: Retinoic acid receptor RXR-alpha (Homo sapiens) (UniProt P19793); experiment: ATG_RXRa_TRANS: Attagene TRANS-FACTORIAL HepG2 Assay for human Retinoid X Receptor alpha (RXRa) (AID 2283012; active = hit-call score of the fitted dose curve at least 0.9, where 1 is the maximum)
Retinoic acid receptor RXR-alpha (Homo sapiens), sequence (P19793 whole entry, looked up, the tested form may be a part): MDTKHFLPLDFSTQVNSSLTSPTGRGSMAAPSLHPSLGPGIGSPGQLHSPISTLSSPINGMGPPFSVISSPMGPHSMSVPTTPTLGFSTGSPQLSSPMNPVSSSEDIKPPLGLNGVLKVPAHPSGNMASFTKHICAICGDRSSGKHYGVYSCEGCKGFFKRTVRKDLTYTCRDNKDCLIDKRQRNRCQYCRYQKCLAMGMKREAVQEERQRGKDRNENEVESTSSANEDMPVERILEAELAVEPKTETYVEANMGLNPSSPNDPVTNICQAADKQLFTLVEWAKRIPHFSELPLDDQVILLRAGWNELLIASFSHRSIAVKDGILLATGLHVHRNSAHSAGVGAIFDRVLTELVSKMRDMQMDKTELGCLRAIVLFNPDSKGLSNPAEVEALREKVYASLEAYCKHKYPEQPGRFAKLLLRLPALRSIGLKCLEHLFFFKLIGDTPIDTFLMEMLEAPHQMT
In short: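 HepG2 cells transiently transfected with multiplexed GAL4-UAS reporter units and chimeric NR-GAL4 fusions, dosed 24 h. Reporter mRNA measured by RT-PCR, FAM labelling, HpaI digestion and capillary electrophoresis; gain-of-signal fitted relative to DMSO baseline.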

[12] = molecular target: human Retinoid X Receptor beta (RXRb), RXRB (gene 6257) (UniProt P28702); experiment: ATG_RXRb_TRANS: Attagene TRANS-FACTORIAL HepG2 Assay for human Retinoid X Receptor beta (RXRb) (AID 2283013; active = hit-call score of the fitted dose curve at least 0.9, where 1 is the maximum)
human Retinoid X Receptor beta (RXRb), RXRB (gene 6257), sequence (P28702 whole entry, looked up, the tested form may be a part): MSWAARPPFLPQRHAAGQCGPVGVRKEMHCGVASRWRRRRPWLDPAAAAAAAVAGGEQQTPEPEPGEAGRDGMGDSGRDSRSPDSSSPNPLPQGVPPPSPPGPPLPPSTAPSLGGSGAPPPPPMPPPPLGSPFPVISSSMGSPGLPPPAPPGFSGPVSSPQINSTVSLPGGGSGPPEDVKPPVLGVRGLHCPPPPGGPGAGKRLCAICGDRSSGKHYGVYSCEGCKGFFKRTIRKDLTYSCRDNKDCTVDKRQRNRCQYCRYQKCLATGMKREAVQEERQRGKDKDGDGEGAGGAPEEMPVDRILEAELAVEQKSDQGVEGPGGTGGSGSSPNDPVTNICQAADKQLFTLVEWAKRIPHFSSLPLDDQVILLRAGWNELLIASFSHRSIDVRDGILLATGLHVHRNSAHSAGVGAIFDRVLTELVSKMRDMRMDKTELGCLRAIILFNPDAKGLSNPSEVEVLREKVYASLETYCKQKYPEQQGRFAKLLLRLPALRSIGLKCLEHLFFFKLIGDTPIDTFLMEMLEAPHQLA
In short: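 HepG2 cells transiently transfected with multiplexed reporter units driven by GAL4-UAS and exogenous chimeric NR-Gal4 proteins; treated 24 h. Reporter mRNA measured by RT-PCR, 6-FAM labelling and capillary electrophoresis; gain-of-signal fitted versus DMSO baseline.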

[13] = molecular target: human Thyroid Receptor alpha (THRa1), THRA (gene 7067) (UniProt P10827); experiment: ATG_THRa1_TRANS: Attagene TRANS-FACTORIAL HepG2 Assay for human Thyroid Receptor alpha (THRa1) (AID 2283014; active = hit-call score of the fitted dose curve at least 0.9, where 1 is the maximum)
human Thyroid Receptor alpha (THRa1), THRA (gene 7067), sequence (P10827 whole entry, looked up, the tested form may be a part): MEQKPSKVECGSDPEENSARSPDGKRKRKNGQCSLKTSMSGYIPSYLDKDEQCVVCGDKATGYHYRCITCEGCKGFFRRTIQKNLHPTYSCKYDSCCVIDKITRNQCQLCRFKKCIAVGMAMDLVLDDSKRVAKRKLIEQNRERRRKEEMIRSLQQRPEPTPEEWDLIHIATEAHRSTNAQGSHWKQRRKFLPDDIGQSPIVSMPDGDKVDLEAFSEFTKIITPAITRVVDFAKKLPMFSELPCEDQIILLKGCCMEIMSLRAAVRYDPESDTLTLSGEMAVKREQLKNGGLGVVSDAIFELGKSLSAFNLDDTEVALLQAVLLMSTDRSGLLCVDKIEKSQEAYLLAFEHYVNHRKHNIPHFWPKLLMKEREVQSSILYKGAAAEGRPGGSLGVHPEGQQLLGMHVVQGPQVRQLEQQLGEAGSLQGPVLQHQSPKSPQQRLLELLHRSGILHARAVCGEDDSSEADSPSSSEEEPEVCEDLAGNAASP
In short: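 HepG2 cells transiently transfected with multiplexed GAL4-UAS reporter units for exogenous chimeric THRa1-Gal4; reporter mRNA measured 24 h after dosing by RT-PCR, 6-FAM labelling, HpaI digestion and capillary electrophoresis. Gain-of-signal fitted versus DMSO baseline.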

[14] = read-out: E-selectin (Homo sapiens) (UniProt P16581); experiment: BSK_3C_Eselectin: BioMAP Diversity Plus: 3C Assay for Eselectin Biomarker Activity (AID 2283015); settings: primary human endothelial cells (HUVEC); actives raise or lower the signal
In short: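 Primary human umbilical vein endothelial cells (3C system) were dosed with chemical and cell-surface E-selectin measured by ELISA 24 h later. Bidirectional curve fitting used DMSO as negative control and baseline.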

[15] = read-out: Interleukin-1 alpha (IL1a), IL1A (gene 3552); experiment: BSK_BE3C_IL1a: BioMAP Diversity Plus: BE3C Assay for Interleukin-1 alpha (IL1a) Biomarker Activity (AID 2283016); settings: primary human bronchial epithelial cells; actives raise or lower the signal
In short: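 Human primary bronchial epithelial cells (BE3C system) were dosed with compound and IL-1a measured by ELISA 24 h later. Activity was fitted bidirectionally against DMSO baseline; cytotoxicity was tracked in parallel cultures by SRB total-protein staining.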

[16] = read-out: Monocyte Chemoattractant Protein-1 (MCP1), CCL2 (gene 6347); experiment: BSK_3C_MCP1: BioMAP Diversity Plus: 3C Assay for Monocyte Chemoattractant Protein-1 (MCP1) Biomarker Activity (AID 2283017); settings: primary human endothelial cells (HUVEC); actives raise or lower the signal
In short: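 Primary human umbilical vein endothelial cells (3C system) were exposed to test chemical for 24 h, after which MCP-1 was quantified by ELISA. Activity was fitted bidirectionally against DMSO as negative control and baseline.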

[17] = read-out: Monocyte Chemoattractant Protein-1 (MCP1), CCL2 (gene 6347); experiment: BSK_4H_MCP1: BioMAP Diversity Plus: 4H Assay for Monocyte Chemoattractant Protein-1 (MCP1) Biomarker Activity (AID 2283018); settings: primary human endothelial cells (HUVEC); actives raise or lower the signal
In short: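 Human umbilical vein endothelial cells (4H system) dosed with chemical; MCP-1 measured by ELISA 24 h after dosing. Bidirectional curve fitting against DMSO negative control as baseline; parallel SRB total-protein staining tracks overt cytotoxicity.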

[18] = molecular target: human RAR-related Orphan Receptor beta (RORb), RORB (gene 6096) (UniProt Q92753); experiment: ATG_RORb_TRANS: Attagene TRANS-FACTORIAL HepG2 Assay for human RAR-related Orphan Receptor beta (RORb) (AID 2283010; active = hit-call score of the fitted dose curve at least 0.9, where 1 is the maximum)
human RAR-related Orphan Receptor beta (RORb), RORB (gene 6096), sequence (Q92753 whole entry, looked up, the tested form may be a part): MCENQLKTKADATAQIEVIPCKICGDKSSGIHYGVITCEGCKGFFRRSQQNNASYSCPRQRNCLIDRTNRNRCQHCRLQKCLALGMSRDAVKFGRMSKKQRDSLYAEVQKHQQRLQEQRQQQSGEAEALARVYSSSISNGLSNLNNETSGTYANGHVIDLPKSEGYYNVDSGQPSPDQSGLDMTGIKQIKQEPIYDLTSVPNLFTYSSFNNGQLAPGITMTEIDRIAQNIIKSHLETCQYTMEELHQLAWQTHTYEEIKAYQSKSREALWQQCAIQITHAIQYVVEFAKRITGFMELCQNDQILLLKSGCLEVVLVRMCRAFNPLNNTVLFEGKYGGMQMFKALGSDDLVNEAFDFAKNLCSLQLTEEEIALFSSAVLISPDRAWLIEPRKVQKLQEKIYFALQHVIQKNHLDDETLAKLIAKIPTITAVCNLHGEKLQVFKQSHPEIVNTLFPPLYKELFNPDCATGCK
In short: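 HepG2 cells were transiently transfected with multiplexed GAL4-UAS reporter units expressing chimeric nuclear receptor–GAL4 proteins, then dosed for 24 h. Reporter mRNA was quantified by RT-PCR with fluorescent labelling and capillary electrophoresis; gain of signal was fitted relative to DMSO.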

Measured: AC50

E-selectin (Homo sapiens), sequence (P16581 whole entry, looked up): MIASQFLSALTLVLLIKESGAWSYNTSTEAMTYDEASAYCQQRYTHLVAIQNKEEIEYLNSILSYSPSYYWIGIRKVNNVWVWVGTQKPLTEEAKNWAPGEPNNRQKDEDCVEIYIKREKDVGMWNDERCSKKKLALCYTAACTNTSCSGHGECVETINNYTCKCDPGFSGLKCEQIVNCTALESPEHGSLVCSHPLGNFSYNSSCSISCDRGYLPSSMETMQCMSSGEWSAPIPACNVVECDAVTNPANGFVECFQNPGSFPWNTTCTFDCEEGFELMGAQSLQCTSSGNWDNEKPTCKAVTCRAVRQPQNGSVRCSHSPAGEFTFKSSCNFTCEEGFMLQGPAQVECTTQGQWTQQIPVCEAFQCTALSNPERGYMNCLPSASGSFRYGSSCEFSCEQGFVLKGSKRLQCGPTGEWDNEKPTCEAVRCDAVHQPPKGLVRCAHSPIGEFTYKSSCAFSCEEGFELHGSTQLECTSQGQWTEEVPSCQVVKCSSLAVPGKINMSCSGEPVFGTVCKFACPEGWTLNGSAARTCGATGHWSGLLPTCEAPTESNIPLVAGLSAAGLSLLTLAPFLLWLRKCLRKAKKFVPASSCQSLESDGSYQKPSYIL

CC(C)(C)C(=O)C(Oc1ccc(Cl)cc1)n1cncn1 (stereo not given)
active: [6] 50 µM | [9] 19.9 µM
not listed: [18]
inactive: all other assays above

Clc1nc(Cl)nc(Nc2ccccc2Cl)n1
active: [8] 9.95 µM
not listed: [5] | [10] | [12] | [18]
inactive: all other assays above

C=C(C)CN(CC)c1c([N+](=O)[O-])cc(C(F)(F)F)cc1[N+](=O)[O-]
active: [6] 30.2 µM | [7] 33.4 µM | [9] 13.6 µM
not listed: [13] | [18]
inactive: all other assays above

CO/N=C(/C1=NOCCO1)c1ccccc1Oc1ncnc(Oc2ccccc2Cl)c1F
inactive: [2] | [4] | [8] | [9] | [12] | [13] | [15]
active: [1] 5.95 µM | [3] 27.8 µM | [7] 17.4 µM | [14] 6.21 µM | [16] 20.1 µM

CCN(CC)C(=O)C(C)Oc1cccc2ccccc12 (stereo not given)
active: [3] 10.8 µM | [7] 6.69 µM | [8] 50 µM | [9] 0.503 µM
not listed: [5] | [6] | [10] | [13]
inactive: all other assays above

CNC(=O)Oc1cccc2ccccc12
active: [3] 20 µM | [7] 22.9 µM
not listed: [8]
inactive: all other assays above
